High-throughput results from PubChem.
OPRM1-OPRD1 ag: agonists of human mu-delta opioid receptor heterodimerization; P35372+P41143; cells, OPRM1-OPRD1 heterodimerization, luminescence; activation, % at 9.3 µM; actives 0.3% (n = 340,000); AID 504326
HTR5A inv ag: HTR5A inverse agonism, opioid heterodimer counter-screen. HTR5A cell line, luminescence. inhibition, % at 9.3 µM. actives 0.083% (n = 340,000); in the data active = inhibition mostly above about 23%, no sharp cut-off; inactive = mostly below about 18%
Target sequence (P47898 whole entry, looked up): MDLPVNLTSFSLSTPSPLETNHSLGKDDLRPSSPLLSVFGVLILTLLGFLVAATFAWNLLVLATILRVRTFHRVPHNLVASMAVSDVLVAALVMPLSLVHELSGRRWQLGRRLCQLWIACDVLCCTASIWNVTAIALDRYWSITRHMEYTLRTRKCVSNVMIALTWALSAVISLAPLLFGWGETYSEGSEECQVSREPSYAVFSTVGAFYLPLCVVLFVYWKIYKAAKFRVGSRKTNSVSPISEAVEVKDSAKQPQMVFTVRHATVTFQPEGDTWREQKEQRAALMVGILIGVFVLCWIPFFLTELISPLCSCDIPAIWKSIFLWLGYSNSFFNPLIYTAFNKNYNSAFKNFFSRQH
HTR5A ag: HTR5A agonism, opioid heterodimer counter-screen; actives 0.61% (n = 340,000); HTR5A agonist assay, luminescence, cell-based; activation, % at 9.3 µM; in the data active = activation mostly above about 9.5%, no sharp cut-off; inactive = mostly below about 7.6%
MOR-DOR inv ag: mu-delta opioid heterodimer inverse agonism. actives 0.21% (n = 340,000). cell-based MOR-DOR heterodimer luminescence. inhibition, % at 9.3 µM. P35372+P41143. AID 504357; in the data active = inhibition above about 22%, passing the limit was not always enough
MOR-DOR ag conf: OPRM1-OPRD1 heterodimer agonism, confirmation. shares compounds with OPRM1-OPRD1 ag. cells, MOR-DOR heterodimerization, luminescence complementation. activation, % at 9.3 µM. actives 45% (n = 830). AID 504904
HTR5A ag ctr2: HTR5A agonism, opioid heterodimer counter-screen | shares compounds with OPRM1-OPRD1 ag | HTR5A agonist counterscreen, cell luminescence | activation, % at 9.3 µM | actives 8% (n = 830); in the data active = activation above about 17%
Each line names hits and unclear results; the compound was inactive in the other large screens (follow-up assays come after a bar, where shown). Only some compounds are listed: those with a hit (about 1.1% of all), similar ones and a draw of the others. Rule as the data show it, unless noted: active = activation above about 18%; inactive = the rest.

CSc1ncccc1C(=O)OCC(=O)c1ccc[nH]1	none
CCCn1ncc(CN2CCC(n3nccc3NC(=O)c3ccccc3OC)CC2)c1C	none
Cn1c(SCC(=O)Nc2ccc(F)cc2)nc2c([nH]c3ccccc32)c1=O	OPRM1-OPRD1 ag 25.0 | MOR-DOR ag conf 18.4 | HTR5A ag ctr2 inactive
Cc1ccn(-c2ccc(NC(=O)c3cccs3)cc2)n1	none
CCCCOc1cccc(C2C(C(=O)c3ccc(C)o3)=C(O)C(=O)N2Cc2ccco2)c1 (stereo unspecified)	HTR5A ag 13
COc1ccc(/C=N/Nc2c(Cl)cc(Cl)cc2Cl)cc1CN1CCOCC1	OPRM1-OPRD1 ag 31 | MOR-DOR ag conf inactive | HTR5A ag ctr2 inactive
CN(C)C(CNC(=O)c1cnc(Cl)c(Cl)c1)c1ccccc1 (stereo unspecified)	OPRM1-OPRD1 ag 353.3 | MOR-DOR ag conf 374.2 | HTR5A ag ctr2 inactive
O=C(CCC(=O)N1CCSc2ccccc21)NC1CCCCC1	none
COc1ccc(OC)c(/C=C/c2nc3ccccc3[nH]c2=O)c1	OPRM1-OPRD1 ag 21 | MOR-DOR ag conf inactive | HTR5A ag ctr2 inactive
CC(C)c1ccc(NC(=O)N(CCc2nc3ccccc3[nH]2)C2CCCC2)cc1	OPRM1-OPRD1 ag 25.4 | MOR-DOR ag conf 37.0 | HTR5A ag ctr2 inactive
CC(C)(C)c1ccc(OCCC(=O)NC2=NCCS2)cc1	none
CCOC(=O)C1(CC2CC2)CCN(Cc2ccc3cccc(F)c3n2)CC1	OPRM1-OPRD1 ag 24 | MOR-DOR ag conf 28 | HTR5A ag ctr2 inactive
Cn1ccsc1=NC(=O)c1ccc(OC(F)(F)F)cc1	none
CC(=O)Nc1ccc(CN2CCCC(C(=O)c3ccc(C(F)(F)F)cc3)C2)cc1 (stereo unspecified)	none
CCCC(C)c1nnc(NC(=O)c2cc(C(=O)OC)cc([N+](=O)[O-])c2)s1 (stereo unspecified)	none
Cc1ccc(NC(=O)CNC(=O)c2sc3ccccc3c2Cl)nc1	OPRM1-OPRD1 ag 26 | MOR-DOR ag conf inactive | HTR5A ag ctr2 inactive
CC(C)C(=O)NC(C)C(c1cccs1)N1CCN(c2ccccc2)CC1 (stereo unspecified)	OPRM1-OPRD1 ag 30.0 | MOR-DOR ag conf 28.8 | HTR5A ag ctr2 inactive
CCC(=O)NC(C)C(c1cccs1)N1CCN(c2ccccc2)CC1 (stereo unspecified)	OPRM1-OPRD1 ag 31 | MOR-DOR ag conf inactive | HTR5A ag ctr2 inactive
COc1cc(Br)cc(/C=N/NC(=O)Cc2ccc(C(F)(F)F)cc2[N+](=O)[O-])c1O	OPRM1-OPRD1 ag 18 | MOR-DOR ag conf 42 | HTR5A ag ctr2 inactive
CCN1C(=O)C(CC(=O)Nc2ccc(F)cc2)N(Cc2ccco2)C1=S (stereo unspecified)	none
COc1cccc(C2c3[nH]c4ccccc4c3C[C@H]3C(=O)N(CCCOC(C)C)CC(=O)N23)c1 (stereo partly specified)	OPRM1-OPRD1 ag 18.2 | MOR-DOR ag conf inactive | HTR5A ag ctr2 inactive
CCOC(=O)c1sc(NC(=O)C2CC(=O)N(c3ccc(OCC)cc3)C2)nc1C (stereo unspecified)	none
CCOC(=O)C1=C(CN2CC(C)CC(C)C2)NC(=O)NC1c1ccc2c(c1)OCO2 (stereo unspecified)	OPRM1-OPRD1 ag 26 | MOR-DOR ag conf 24 | HTR5A ag ctr2 inactive
O=C(Nc1ncc(Cc2ccc(SC(F)F)cc2)s1)c1ccc(OC(F)F)cc1	OPRM1-OPRD1 ag 19.3 | MOR-DOR ag conf inactive | HTR5A ag ctr2 inactive
C/C(=N\NC(=O)c1cccc(S(=O)(=O)Nc2cccc(Cl)c2)c1)c1cccs1	OPRM1-OPRD1 ag 20 | MOR-DOR ag conf inactive | HTR5A ag ctr2 inactive
CCOC(=O)c1nnn(CC(=O)N2N=C(c3cc(C)ccc3C)CC2c2ccc(OC)cc2)c1C(=O)OCC (stereo unspecified)	OPRM1-OPRD1 ag 19.7 | MOR-DOR ag conf inactive | HTR5A ag ctr2 61.5
O=C(Cn1c(-c2ccccc2)c[n+]2ccsc12)c1ccc(Br)cc1	OPRM1-OPRD1 ag 171 | MOR-DOR ag conf inactive | HTR5A ag ctr2 inactive
Cc1ccc(C(=S)N2CCCCCC2)cc1	none
Nc1c(N(Cc2ccccc2)C(=O)COc2cccc(Cl)c2)c(=O)[nH]c(=O)n1Cc1ccccc1	OPRM1-OPRD1 ag 20.6 | MOR-DOR ag conf inactive | HTR5A ag ctr2 inactive
COC(=O)c1cccc(C23CC4(C2)[C@H](CN(Cc2cccnc2)[C@@H]4c2ccccc2)C3c2ccc(Cl)nc2)c1 (stereo partly specified)	OPRM1-OPRD1 ag 23.0 | MOR-DOR ag conf 28.7 | HTR5A ag ctr2 inactive
Cc1ccc(NC(=O)c2ccc(CNS(=O)(=O)c3cccc(C(F)(F)F)c3)cc2)cc1	none
CC(=O)n1cc(CO)c2ccccc21	none
O=C(Nc1ccc(N2CCOCC2)cc1N1CCOCC1)c1cccc([N+](=O)[O-])c1	none
Cc1ccccc1NC(=S)NCC(c1cccnc1)N(C)C (stereo unspecified)	OPRM1-OPRD1 ag 216 | MOR-DOR ag conf 211 | HTR5A ag ctr2 inactive
COc1ccc(C=NNc2nc3ccccc3s2)cc1	none
Cc1cccc(NC(=O)CSc2nnc(CNC(=O)c3ccco3)o2)c1	none
CC(=O)Nc1cccc(-c2csc(Nc3ccc(Cl)cn3)n2)c1	none
O=C(Nc1ccc(Cl)c(Cl)c1)N(CCCN1CCOCC1)Cc1cccs1	OPRM1-OPRD1 ag 27 | MOR-DOR ag conf inactive | HTR5A ag ctr2 inactive
CSCCCNC(=O)c1ccc(OC2CCN(CCc3ccccc3)CC2)cc1	OPRM1-OPRD1 ag 21.8 | MOR-DOR ag conf 32.3 | HTR5A ag ctr2 inactive
COc1ccc(C2NCCc3c2[nH]c2ccccc32)cc1CSc1nc2ccccc2s1 (stereo unspecified)	none
Cc1cccc(C(=O)NNC(=O)c2cc3cc4ccccc4nc3s2)c1	OPRM1-OPRD1 ag 22.3 | MOR-DOR ag conf inactive | HTR5A ag ctr2 inactive
CCN1CCN(Cc2ccc(NC(=O)c3cc(NC(=O)c4cnn(-c5ccccc5)c4N)cc(OC)c3)cc2C(F)(F)F)CC1	HTR5A ag 12
Cc1cc(C)c(OCCNCc2ccccc2)c(C)c1	none
COc1ccc(C(CNC(=O)C2CC2)N(C)C)cc1 (stereo unspecified)	none
Cc1c(Cc2ccccc2)c(=O)oc2cc(OCC(=O)N3CCC(C(=O)O)CC3)ccc12	none
CCOC(=O)c1nnn(CC(=O)N2N=C(c3ccccc3)CC2c2ccccc2)c1C(=O)OCC (stereo unspecified)	none
CCc1cc2cc(C)c(C)cc2nc1SCC(=O)Nc1cc(C)on1	none
COc1ccc(C(CNC(=O)Cc2ccc3ccccc3c2)N(C)C)cc1 (stereo unspecified)	OPRM1-OPRD1 ag 37 | MOR-DOR ag conf inactive | HTR5A ag ctr2 inactive
Cc1cc(NC(=O)c2cc(-c3ccccn3)nc3ccc(Br)cc23)no1	none
COc1ccc(C2CCCN2C(=O)Nc2ccc(Cl)cc2)cc1OC (stereo unspecified)	none
CCN1C(c2ccccc2)=C(c2ccccc2)S/C1=C\C=C1/SC(=S)N(C)C1=O	OPRM1-OPRD1 ag 137.1 | MOR-DOR ag conf inactive | HTR5A ag ctr2 inactive
COc1ccc(-c2nc(CN3CCC(C(=O)NC4CCCc5ccccc54)CC3)c(C)o2)cc1OC (stereo unspecified)	OPRM1-OPRD1 ag 199 | MOR-DOR ag conf 38 | HTR5A ag ctr2 inactive
